This is a sample that favours compounds with a hit; in the whole collection about 3.8% have one here.
HepG2 viability = HepG2 cytotoxicity, counter-screen for TGF-b inhibitors. HepG2 CAGA-GFP viability, ATP luminescence, 18 h. Potency, µM (series often up to 46.1 µM), inactives show at the highest dose activity change, negative = cytotoxicity, actives largely listed as cytotoxic. hit rate 0.76% among 410,000. AID 588856
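CellTiter-Glo luminescence gave cytotoxicity after 18 hours at 37 degrees C. The cells were HepG2 CAGA-GFP in 1% FBS DMEM, stimulated with 500 pg/mL TGF-beta after compound addition. %Activity was normalised to no-cell wells (complete cell-killing) and DMSO (no toxicity), and curves were fitted and classified.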
Nrf2 inh = blocks Nrf2 signaling. AID 504444. A549 ARE-Fluc reporter, luciferase luminescence, 18-24 h. Potency, µM (titrated, usually from 46 µM), for the others: at the top dose activity change, negative = inhibition, hits mostly inhibitors. hit rate 2.1% among 360,000; further: on the % scale 0 is the no-effect control and ±100 the full control effect; nearly all actives have a fitted effect of over 60% in size
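Reporter: ARE-Fluc in A549. Exposure: 18-24 h, 37 °C, 5% CO2, 5% FBS OPTI-MEM. Readouts: fluorescent cytotoxicity (CellTiter-Fluor), then luminescent Nrf2 signal after BugLite.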
ATXN2 expr inh = reduces ATXN2 reporter expression in HEK-293 cells. HEK-293 ATXN2-luciferase reporter, luminescence, 24 h. Potency, µM (doses to about 57 µM), without a hit: at the top dose activity change, negative = inhibition, usual class: inhibitors. hit rate 0.72% among 360,000; further: on the % scale 0 is the no-effect control and ±100 the full control effect; nearly all actives have a fitted effect of over 55% in size
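ATXN2-luciferase reporter cells (luciferase flanked by upstream and downstream ATXN2 gene portions) were treated 24 h at 37 °C with compounds at up to 57 uM. SteadyGlo luminescence gave expression; GF-AFC fluorescence gave viability.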
S2 tox = reduces viability in counter-screen for ATXN expression inhibitors | S2 cells (HEK-293 line with an ATXN2-luciferase reporter) viability, CellTiter-Fluor protease fluorescence, 24 h | Potency, µM (top dose mostly 56.7 µM), actives largely listed as cytotoxic | hit rate 0.49% among 400,000 | AID 651635; further: nearly all actives have a fitted effect of over 40% in size
TGFb SMAD3 inh = blocks TGF-b signaling; HepG2 CAGA-GFP TGF-b/SMAD3 reporter, GFP fluorescence, 18 h; TGF-beta stimulated, 500 pg/mL final; Potency, µM (highest dose often 46.1 µM), for the others: at the top dose activity, negative = inhibition, hits mostly inhibitors; hit rate 1.2% among 410,000; AID 588855; further: on the % scale 0 is the no-effect control and ±100 the full control effect; nearly all actives have a fitted effect of over 65% in size
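Smad-responsive CAGA-GFP expression was quantified in HEPG2 cells exposed to compounds and 500 pg/mL final TGF-beta for 18 h at 37 degrees C; unstimulated wells defined full inhibition.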
A549 viability = kills or reduces viability of A549 cells in Nrf2 counter-screen; Potency, µM (series often up to 46 µM), for the others: at the highest dose activity change, negative = cytotoxicity, hits mostly inhibitors; AID 504648; hit rate 0.16% among 390,000; A549 ARE-Fluc cells, CellTiter-Fluor viability, 18-24 h; further: on the % scale 0 is the no-effect control and ±100 the full control effect
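Cytotoxicity counterscreen: CellTiter-Fluor fluorescence was measured in A549 ARE_Fluc cells after 18-24 h of compound exposure in a concentration series. The subsequent BugLite luminescent read reports ARE-luciferase activity.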
* hit, by the source's call; i = inactive; u = inconclusive; x = not tested or not shown; ! = a repeat was not active. The call rests on the fitted dose curve; in most records, active means well fitted curve in the direction sought with a large enough effect; inconclusive means small, poorly fitted or top-dose-only effect, or another doubt; inactive means no such curve, though single readings can be large; an effect the other way counts as inactive or inconclusive. Potency means the concentration at half of the fitted maximal effect.

SMILES	HepG2 viability	Nrf2 inh	ATXN2 expr inh	S2 tox	TGFb SMAD3 inh	A549 viability
CC(=O)Nc1ccc(C(=O)CN2C(=O)NC3(CCOc4ccccc43)C2=O)c(F)c1 (centres undefined)	-2%	-2%	2%	i	0%	-2%
Cc1cc(Cl)ccc1C(=O)C1CCCN(C(=O)c2cncs2)C1 (centres undefined)	-4%	24%	14%	i	-2%	21%
CC(C)(C)c1ccc(C(=O)Nc2ccc(CC(=O)O)cc2)o1	2%	3.7µM*	0.4µM*	i	-25%	1%
CC(C)Cn1c(N)c(C(=O)CSc2ccccc2)c(=O)n(C)c1=O	0%	u	10%	i	-2%	-2%
CCCN1C(=O)/C(=C/c2c(N3CCNC(=O)C3CC(=O)OCC)nc3c(C)cccn3c2=O)SC1=S (centres undefined)	6%	21µM*	u	x	78%	u
C=CCC[C@H](Cc1ccc(F)cc1)C(=O)OC[C@@H](C)NC(=O)[C@@H](CC=C)CC(=O)N[C@H](CO)Cc1ccccc1	-26%	21µM*	u	i	u	u
Cc1ccc(S(=O)(=O)N2CCCc3cc(NS(=O)(=O)c4ccc(F)cc4)ccc32)cc1	-34%	x	u	x	u	u
Cc1ccc(Cl)cc1-c1ccc(C=Nc2ccc(N3CCOCC3)cc2)o1	-40%	7%	u	i	11µM*	12%
COc1cccc(OC)c1C(=O)NCCc1csc(-c2ccc(Cl)cc2)n1	-33%	x	u	u	u	3%
Brc1csc(CN2CCc3nc(Nc4ccccc4)ncc3C2)c1	-42%	x	-16%	u	13µM*	-1%
COC(=O)C1=C(C)NC2=C(C(=O)CCC2)C1c1cn(Cc2ccc(Cl)cc2Cl)nc1-c1ccccc1 (centres undefined)	4%	26µM*	-28%	i	u	u
O=C(NCc1ccco1)c1ccc(CNc2c(N3CCCCC3)c(=O)c2=O)cc1	-21%	14%	0%	i	-5%	-5%
COc1ccc(-c2nc(C(N)=O)c3[nH]c(=O)n(-c4cccc(Cl)c4)c3n2)cc1OC	-112%	26µM*	u	u	u	u
CC(=O)Nc1ccc(-c2ccnc3c2CC(C)(C(=O)Nc2ccc(Cl)c(C(F)(F)F)c2)O3)cc1 (centres undefined)	-59%	x	20µM*	13µM*	u	x
COc1ccc(Cl)cc1NC(=O)CSC1=NN2CCCC(=O)N=C2S1	6%	23µM*	u	u	2%	-13%
Cc1cc(C(C)(C)CC(C)(C)C)ccc1OCCOCC[N+](C)(C)Cc1ccccc1	20µM*	u	u	u	u	u
Cc1cc(NC(c2ccc(Cl)cc2)c2ccc3cccnc3c2O)no1 (centres undefined)	-10%	x	3.2µM*	u	u	u
Cc1ccc(-c2[nH]c3ccccc3c2C(C[N+](=O)[O-])c2ccco2)cc1 (centres undefined)	16µM*	u	0%	i	u	-21%
C1=Cc2ccccc2/C1=C/c1ccc(/C=C2\C=Cc3ccccc32)cc1	22%	x	x	x	4%	x
CCOC(=O)c1c(NC(=O)c2c(Br)cnn2C)c(C#N)nn1-c1ccccc1	-20%	18µM*	u	i	-23%	-13%
Cc1ccc(CNC(=O)[C@]2(C(F)(F)F)C[C@H](CCc3ccccc3)CCCO2)o1	-21%	8%	x	x	-10%	3%
CCc1nnc(NC(=O)c2cc(S(=O)(=O)N(CC)CC)ccc2Cl)s1	-5%	16µM*	-1%	i	1%	-17%
COc1ccc(CSc2nc3ccncc3n2Cc2nc(-c3ccc(OC)c(OC)c3)oc2C)cc1	-67%	-14%	-32%	x	u	u
COc1ccccc1N1CCN(S(=O)(=O)c2ccc(-c3ccc(=O)[nH]n3)o2)CC1	-22%	1%	14%	u	-13%	7%
Cc1cccc(CN2C(=O)/C(=C\c3ccc(C(=O)NCCN4CCOCC4)cc3)Sc3ccccc32)c1	-9%	u	u	i	u	-23%
SMILES	HepG2 viability	Nrf2 inh	ATXN2 expr inh	S2 tox	TGFb SMAD3 inh	A549 viability
CNC[C@H](Cc1ccccc1)NC[C@@H](Cc1cccc2ccccc12)NCCc1ccc(C)cc1	18µM*	17%	u	u	u	0%
CCCn1nc(C(=O)Nc2nc(-c3ccccn3)cs2)c2ccccc2c1=O	-48%	8.2µM*	22µM*	i	u	-23%
C=CC(=O)Nc1cccc(Nc2nc(NC3CCC(N(C)C)CC3)nc3c2ncn3C(C)C)c1 (centres undefined)	x	x	0.031µM*	x	x	x
O=C(/C=C/c1ccc[nH]1)c1ccc(F)cc1	-15%	3%	12%	i	-5%	0%
Cc1ccc(S(=O)(=O)NCCCNC(=O)N2CCOCC2)cc1	-1%	1%	x	x	-14%	-2%
CC(=O)Nc1ncc([N+](=O)[O-])s1	x	x	6%	i	x	x
O=C(CCNC(=O)c1ccc(Cl)cc1)Nc1ccccc1N1CCCCC1	-18%	u	0%	i	1%	0%
C/C=C(\C)C(=O)OC(C)(C)[C@@H]1Cc2cc3ccc(=O)oc3cc2O1	-32%	-1%	-23%	i	6.3µM*	8%
CCN(Cc1ccccc1)C(=O)c1cc2ccc3cccnc3c2[nH]1	-63%	-19%	x	x	u	-5%
CC[N+]1(CC)CC2=Cc3c(ccc4ccccc34)CC2C1 (centres undefined)	2%	u	2%	i	22%	-11%
COc1ccccc1N=NNc1ccccc1OC	-9%	x	x	u	-4%	x
Cn1cccc1/C=C1\SC(=Nc2ccccc2)NC1=O	-2%	19%	x	u	u	u
CC1CN(C(=O)COc2ccc3c(-c4ccccc4)cc(=O)oc3c2)CC(C)O1 (centres undefined)	-7%	-8%	x	i	-5%	12%
O=S(=O)(NC1CCCC1)c1ccc(S(=O)(=O)N(Cc2cccs2)CC2CCCO2)cc1 (centres undefined)	-14%	18µM*	-10%	i	u	-13%
COC(=O)c1ccccc1NC(=O)N1CCC(n2c(C)nc3cccnc32)CC1	-23%	x	0%	i	-8%	4%
CCc1nnc(NC(=O)c2ccc(S(=O)(=O)N(CC(C)C)CC(C)C)cc2)o1	-7%	16µM*	u	i	u	u
CN(C)CCCNC(=O)c1ccc(-c2nc(-c3ccc(Cl)cc3)cs2)cc1	16µM*	u	u	20µM*	u	u
CCCCNc1c(-c2cccc(-c3cc(C(C)=O)cs3)c2)nc2cc(C)ccn12	-27%	-12%	22µM*	11µM*	u	-4%

Source: PubChem
